From PubChem BioAssay (NCATS)
“And” between values parts separate entries of the source, which are not always exact repeats. Equal values may be shown once. Results filed as inconclusive are left out. The source made the active and inactive calls. Unless noted, calls follow the shape of the dose curve; as a rule, active = well fitted curve in either direction with a large enough effect (not every such curve was filed as active); inconclusive = small, poorly fitted or top-dose-only effect, or another doubt; inactive = flat fitted curve, though single readings scatter.

Key:
[1] = AP1 Signaling Pathway (AID 357); settings: ME-180 AP-1-bla reporter, EGF-induced, beta-lactamase ratio, 5 h;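 also: ME-180 reporter cells stimulated with EGF at its EC50 level; % is scaled to controls: 0 for no effect and ±100 for the full control effect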
Summary of the method: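 Titration-series screen for positive or negative modulators of EC50 EGF-induced signaling in ME-180 cells carrying an AP-1-driven beta-lactamase reporter. After 5 hours at 37 degrees Celsius, CCF4 460nm/530nm emission ratio gave %Activity; AC50 values derived.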

[2] = Stat Signaling Pathway (AID 446); settings: ME-180 (cervical carcinoma) SIE beta-lactamase reporter, IL-6 stimulated, 5 h;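 also: ME-180 cervical cancer cells given 40 pM IL-6 alongside compound; SIE-controlled beta-lactamase reporter measured as 460/530 nm FRET emission ratio; % is scaled to controls: 0 for no effect and ±100 for the full control effect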
Summary of the method: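 Compound effects on IL-6-induced STAT reporter activity were measured in ME-180 cells. After overnight culture, cells were co-treated with 40 pM IL-6 for 5 hrs before beta-lactamase substrate loading at room temperature.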

[3] = target: Glucocorticoid receptor (Homo sapiens) (UniProt P04150); assay: GR-GFP Redistribution (AID 450;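 active = compounds whose dose series gives a full or clear partial fitted curve of increased nuclear translocation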; also: potency is read from the fitted curve at half-maximal effect); settings: U2OS GR-GFP nuclear translocation, laser cytometry, 2 h
Sequence of Glucocorticoid receptor (Homo sapiens) (P04150 whole entry, looked up, the tested form may be a part): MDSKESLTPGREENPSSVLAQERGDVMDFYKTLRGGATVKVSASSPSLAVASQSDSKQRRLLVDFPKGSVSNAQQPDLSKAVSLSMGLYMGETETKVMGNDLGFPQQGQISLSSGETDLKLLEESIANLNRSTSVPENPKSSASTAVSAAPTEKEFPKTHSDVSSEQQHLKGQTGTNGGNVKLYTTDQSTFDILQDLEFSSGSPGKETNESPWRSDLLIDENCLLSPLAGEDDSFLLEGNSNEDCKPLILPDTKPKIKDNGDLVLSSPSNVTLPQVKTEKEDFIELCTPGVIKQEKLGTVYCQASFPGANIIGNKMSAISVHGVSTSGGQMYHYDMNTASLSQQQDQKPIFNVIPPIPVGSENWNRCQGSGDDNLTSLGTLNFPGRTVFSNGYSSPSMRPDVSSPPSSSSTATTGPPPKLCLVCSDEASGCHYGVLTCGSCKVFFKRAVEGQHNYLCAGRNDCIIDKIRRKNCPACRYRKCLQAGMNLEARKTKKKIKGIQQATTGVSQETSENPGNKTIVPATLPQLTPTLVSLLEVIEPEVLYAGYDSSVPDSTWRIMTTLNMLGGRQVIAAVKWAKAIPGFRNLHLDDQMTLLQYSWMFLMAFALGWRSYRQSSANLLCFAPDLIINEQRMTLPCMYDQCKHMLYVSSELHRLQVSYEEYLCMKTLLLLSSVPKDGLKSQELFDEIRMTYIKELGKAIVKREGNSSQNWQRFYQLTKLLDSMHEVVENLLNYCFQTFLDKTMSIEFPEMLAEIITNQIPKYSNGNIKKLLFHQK

[4] = target: Glucocorticoid receptor (Homo sapiens) (UniProt P04150); assay: GR-EFC Redistribution (AID 451; calls by dose curve; also: potency is read from the fitted curve at half-maximal effect); settings: CHO-K1 GR-EFC translocation, beta-gal luminescence, 2 h
Summary of the method: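 CHO-K1 cells stably expressing nuclear-localized β-gal enzyme acceptor and GR fused C-terminally to the enzyme donor fragment; ligand-driven nuclear translocation restores β-gal by complementation. Compounds titrated up to 46 uM final, 2 h at 37 °C; luminescence read.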

[5] = target: Mitogen-activated protein kinase 10 (Mus musculus) (UniProt Q61831); assay: JNK3 AlphaScreen Assay (AID 530); settings: JNK3 lysate, c-Jun phosphorylation; series mostly up to 57.1 µM;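 also: kinase came from lysate of stimulated human HepG2 cells; signal reports phosphorylation of biotinylated GST-cJun 1-79 at Ser73 with 10 µM ATP; % is scaled to controls: 0 for no effect and ±100 for the full control effect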
Summary of the method: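 Biotinylated GST-cJun(1-79) served as substrate for JNK3 in HepG2 lysates stimulated with IL-1beta and TNF-alpha. ATP was 10 uM final, pH 7.6. Ser73 phosphorylation was quantified by AlphaScreen (680 nm excitation).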

[6] = target: 3',5'-cyclic-AMP phosphodiesterase 4B (Homo sapiens) (UniProt Q07343); assay: qHTS Assay for Inhibitors of PDE-IV (AID 607; active = well fitted activation curve with a large enough effect in the main read-out, with a control signal flat, not every such curve was filed as active; also: % of control where 0% means no effect); settings: HEK293 ACTOne CNG channel cells, membrane potential fluorescence; series mostly up to 22.9 µM
Sequence of 3',5'-cyclic-AMP phosphodiesterase 4B (Homo sapiens) (Q07343 whole entry, looked up): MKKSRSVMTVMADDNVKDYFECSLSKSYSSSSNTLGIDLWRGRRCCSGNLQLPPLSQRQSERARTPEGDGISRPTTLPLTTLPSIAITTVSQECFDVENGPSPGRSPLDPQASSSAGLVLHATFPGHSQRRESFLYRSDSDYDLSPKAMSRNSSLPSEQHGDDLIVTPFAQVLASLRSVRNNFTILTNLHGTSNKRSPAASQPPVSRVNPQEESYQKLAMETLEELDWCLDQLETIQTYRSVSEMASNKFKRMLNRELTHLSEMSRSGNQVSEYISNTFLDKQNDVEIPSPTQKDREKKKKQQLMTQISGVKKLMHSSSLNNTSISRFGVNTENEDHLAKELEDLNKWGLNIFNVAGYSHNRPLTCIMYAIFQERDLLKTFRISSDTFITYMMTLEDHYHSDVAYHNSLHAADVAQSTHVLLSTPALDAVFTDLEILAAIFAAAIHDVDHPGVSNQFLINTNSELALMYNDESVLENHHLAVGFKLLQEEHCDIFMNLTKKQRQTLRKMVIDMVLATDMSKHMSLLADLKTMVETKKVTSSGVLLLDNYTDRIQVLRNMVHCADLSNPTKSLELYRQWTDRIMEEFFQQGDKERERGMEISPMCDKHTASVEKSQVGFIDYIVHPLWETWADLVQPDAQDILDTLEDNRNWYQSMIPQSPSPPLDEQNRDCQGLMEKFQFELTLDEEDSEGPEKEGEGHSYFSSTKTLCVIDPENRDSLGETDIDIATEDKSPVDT
Summary of the method: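 ACTOne HEK293 cells carry a modified cAMP-gated CNG channel and express endogenous PDE4; plated 1000 cells/well, compounds up to 22.9 uM final. Membrane-potential dye fluorescence (ex 535/em 590) was read; parental cells received 10 uM forskolin + 100 uM RO 20-1724.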

[7] = target: Cytochrome P450 3A4 (Homo sapiens) (UniProt P08684); assay: qHTS Assay for Activators of Cytochrome P450 3A4 (AID 885; active = well fitted curve in the direction sought with a large enough effect; an effect the other way counts as inactive or inconclusive; also: nearly all actives have a fitted effect of over 65% in size); settings: recombinant CYP3A4, Luciferin-PPXE luminescence, 60 min; series mostly up to 57.1 µM
Sequence of Cytochrome P450 3A4 (Homo sapiens) (P08684 whole entry, looked up): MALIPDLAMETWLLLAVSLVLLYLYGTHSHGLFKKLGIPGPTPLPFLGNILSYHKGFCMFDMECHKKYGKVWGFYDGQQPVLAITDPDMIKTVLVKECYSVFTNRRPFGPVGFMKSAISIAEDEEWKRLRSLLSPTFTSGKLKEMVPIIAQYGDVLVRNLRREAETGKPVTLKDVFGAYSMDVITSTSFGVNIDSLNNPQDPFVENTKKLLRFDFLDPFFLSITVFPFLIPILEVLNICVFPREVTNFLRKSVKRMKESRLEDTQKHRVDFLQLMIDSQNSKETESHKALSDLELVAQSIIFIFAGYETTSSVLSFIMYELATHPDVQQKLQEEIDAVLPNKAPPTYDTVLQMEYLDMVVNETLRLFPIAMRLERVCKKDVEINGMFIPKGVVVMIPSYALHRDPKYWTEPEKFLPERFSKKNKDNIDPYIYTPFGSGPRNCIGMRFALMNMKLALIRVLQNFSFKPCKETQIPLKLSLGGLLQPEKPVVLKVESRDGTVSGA
Summary of the method: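 CYP3A4 activity: Luciferin-PPXE O-dealkylation, 25uM substrate, 200mM KPO4, RT throughout. Read-out is luciferase luminescence; higher values reflect activation.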

[8] = qHTS Assay for Lipid Storage Modulators (AID 1519; calls by dose curve); settings: Drosophila S3 cells, BODIPY lipid droplet/cell ratio, laser cytometry, cells loaded with oleic acid; for activity change, negative = inhibition: at 25.7 µM (top of the series)
Summary of the method: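 Cells seeded at 5,000 per well were treated with compounds over a concentration series and loaded with oleic acid (400 uM, as added). Lipid droplet fluorescence (488 nm excitation, 500-530 nm channel) was read by laser-scanning cytometry and normalized to 20 uM Triacsin C.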

[9] = target: Ubiquitin carboxyl-terminal hydrolase 1 (Homo sapiens) (UniProt O94782); assay: Inhibitors of USP1/UAF1: Pilot qHTS (AID 504865; active = well fitted curve in the direction sought with a large enough effect; an effect the other way counts as inactive or inconclusive;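 also: rhodamine fluorescence freed from ubiquitin-rhodamine substrate followed over time; top concentration of the series differs between compounds; % is scaled to controls: 0 for no effect and ±100 for the full control effect; nearly all actives have a fitted effect of over 35% in size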); settings: purified USP1/UAF1, Ub-rhodamine cleavage fluorescence; series mostly up to 54.9 µM
Sequence of Ubiquitin carboxyl-terminal hydrolase 1 (Homo sapiens) (O94782 whole entry, looked up): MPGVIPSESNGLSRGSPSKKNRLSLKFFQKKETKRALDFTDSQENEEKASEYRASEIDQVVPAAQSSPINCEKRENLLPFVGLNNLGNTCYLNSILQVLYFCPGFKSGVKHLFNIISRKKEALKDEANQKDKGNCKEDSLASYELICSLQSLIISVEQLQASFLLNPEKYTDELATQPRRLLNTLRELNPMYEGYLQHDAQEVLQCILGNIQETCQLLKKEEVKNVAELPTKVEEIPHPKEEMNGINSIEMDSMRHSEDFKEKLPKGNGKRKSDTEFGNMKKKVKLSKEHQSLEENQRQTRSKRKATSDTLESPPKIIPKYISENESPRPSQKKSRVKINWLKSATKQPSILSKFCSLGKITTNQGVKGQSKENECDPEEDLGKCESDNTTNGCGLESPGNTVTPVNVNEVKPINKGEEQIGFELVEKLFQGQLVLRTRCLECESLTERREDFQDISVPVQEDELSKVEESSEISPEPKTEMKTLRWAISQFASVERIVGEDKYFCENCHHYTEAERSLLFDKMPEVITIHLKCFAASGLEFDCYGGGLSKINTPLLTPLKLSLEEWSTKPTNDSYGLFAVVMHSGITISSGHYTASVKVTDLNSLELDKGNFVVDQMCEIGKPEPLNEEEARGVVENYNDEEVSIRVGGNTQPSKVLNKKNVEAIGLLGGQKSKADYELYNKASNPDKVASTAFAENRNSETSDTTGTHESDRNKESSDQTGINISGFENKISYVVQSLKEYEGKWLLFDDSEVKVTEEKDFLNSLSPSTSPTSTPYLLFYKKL
Summary of the method: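 USP1/UAF1 complex (1nM) preincubated with compound 15 min at room temperature, then Ub-Rho substrate (150nM final) added. Fluorescence read kinetically at 480/540 nm, 6 reads every 60 seconds. Buffer: 50mM HEPES pH 7.8, 0.5mM EDTA, 0.1 mg/ml BSA, 1mM TCEP, 0.01% Tween-20.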

[10] = target: Cytochrome P450 1A2 (Homo sapiens) (UniProt P05177); assay: p450-cyp1a2 (AID 410; calls by dose curve; also: potency is read from the fitted curve at half-maximal effect;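 as to activity change, negative = inhibition: -100% = full effect of reference inhibitor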); settings: recombinant CYP1A2, luciferin-ME demethylation, luminescence; series mostly up to 57 µM
Sequence of Cytochrome P450 1A2 (Homo sapiens) (P05177 whole entry, looked up): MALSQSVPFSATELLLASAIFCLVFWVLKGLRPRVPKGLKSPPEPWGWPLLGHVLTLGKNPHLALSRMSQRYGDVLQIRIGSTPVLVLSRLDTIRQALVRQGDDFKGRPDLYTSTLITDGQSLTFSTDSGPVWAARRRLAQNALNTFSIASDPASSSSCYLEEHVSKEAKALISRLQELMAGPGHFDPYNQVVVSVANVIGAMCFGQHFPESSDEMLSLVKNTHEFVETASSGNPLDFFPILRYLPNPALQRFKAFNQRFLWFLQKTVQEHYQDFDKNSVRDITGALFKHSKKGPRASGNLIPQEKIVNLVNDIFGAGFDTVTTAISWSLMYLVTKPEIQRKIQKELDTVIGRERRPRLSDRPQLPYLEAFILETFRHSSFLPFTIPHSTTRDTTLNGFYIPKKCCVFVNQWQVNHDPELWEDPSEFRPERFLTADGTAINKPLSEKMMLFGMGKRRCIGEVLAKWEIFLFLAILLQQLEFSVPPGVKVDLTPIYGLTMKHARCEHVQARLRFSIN
Summary of the method: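 Read-out is luminescence from luciferin produced by CYP1A2 demethylation of Luciferin-ME (100uM, at Km). Detection reagent stopped the 60 min NADPH-dependent reaction; signals were normalized to 57 uM furafylline.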

[11] = target: Luciferin 4-monooxygenase (Photinus pyralis) (UniProt P08659); assay: Biochemical firefly luciferase enzyme assay for NPC (AID 624030; active = well fitted curve in the direction sought with a large enough effect; an effect the other way counts as inactive or inconclusive;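 also: purified P. pyralis luciferase at 10 nM with luciferin and ATP substrate; 0% = DMSO and -100% = full luciferase inhibition by PTC124 control; nearly all actives have a fitted effect of over 70% in size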); settings: purified P. pyralis luciferase, luminescence, 5 min; series mostly up to 58.6 µM
Sequence of Luciferin 4-monooxygenase (Photinus pyralis) (P08659 whole entry, looked up): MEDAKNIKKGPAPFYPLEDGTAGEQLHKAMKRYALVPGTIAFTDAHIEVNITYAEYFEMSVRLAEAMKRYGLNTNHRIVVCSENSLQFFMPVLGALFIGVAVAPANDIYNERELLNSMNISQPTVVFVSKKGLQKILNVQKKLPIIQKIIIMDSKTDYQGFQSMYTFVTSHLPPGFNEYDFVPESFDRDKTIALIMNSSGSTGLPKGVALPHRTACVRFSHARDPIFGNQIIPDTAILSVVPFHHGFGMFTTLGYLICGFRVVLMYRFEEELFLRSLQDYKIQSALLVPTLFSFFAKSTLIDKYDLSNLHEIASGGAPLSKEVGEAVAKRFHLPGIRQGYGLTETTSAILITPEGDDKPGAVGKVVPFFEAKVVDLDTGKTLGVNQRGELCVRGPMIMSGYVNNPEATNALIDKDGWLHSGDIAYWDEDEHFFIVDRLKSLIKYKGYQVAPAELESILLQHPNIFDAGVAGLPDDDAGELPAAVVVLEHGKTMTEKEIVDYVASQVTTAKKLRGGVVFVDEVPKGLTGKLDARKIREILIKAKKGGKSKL
Summary of the method: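 Counter-screen for direct inhibition of the luciferase enzyme by approved-drug library compounds, run at 10 nM enzyme in 50 mM Tris acetate (final). Luminescence was read within 5 min of enzyme-buffer addition and normalized to PTC124 versus DMSO (0%).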

[12] = system: CP238; assay: qHTS profiling for inhibitors of Plasmodium falciparum proliferation (AID 504749; active = well fitted curve in the direction sought with a large enough effect; an effect the other way counts as inactive or inconclusive; also: nearly all actives have a fitted effect of over 60% in size; also: potency is read from the fitted curve at half-maximal effect;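 as to activity, negative = inhibition: 0% = DMSO vehicle and full inhibition = artemisinin control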); settings: P. falciparum in erythrocytes, SYBR Green DNA, 72 h; series mostly up to 12.8 µM
Summary of the method: (§1)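 Fluorescence of SYBR Green-bound parasite DNA, read at 485/535 nm, served as the growth measure. Infected erythrocytes were cultured with compound 72 h; artemisinin (0.29 uM) and DMSO wells defined the normalization range.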

[13] = system: CP262; assay: as above; settings: P. falciparum in erythrocytes, SYBR Green DNA, 72 h; series mostly up to 12.8 µM
Summary of the method: as §1

[14] = system: CP325; assay: as above; settings: P. falciparum in erythrocytes, SYBR Green DNA, 72 h; series mostly up to 12.8 µM
Summary of the method: as §1

[15] = system: ECU; assay: as above; settings: P. falciparum in erythrocytes, SYBR Green DNA, 72 h; series mostly up to 12.8 µM
Summary of the method: as §1

[16] = system: FAB9; assay: as above; settings: P. falciparum in erythrocytes, SYBR Green DNA, 72 h; series mostly up to 12.8 µM
Summary of the method: as §1

[17] = system: HB3; assay: as above; settings: P. falciparum in erythrocytes, SYBR Green DNA, 72 h; series mostly up to 12.8 µM
Summary of the method: as §1

[18] = system: JCK; assay: as above; settings: P. falciparum in erythrocytes, SYBR Green DNA, 72 h; series mostly up to 12.8 µM
Summary of the method: as §1

[19] = NFAT Signaling Pathway (AID 444); settings: Jurkat NFAT-bla M1, carbachol, beta-lactamase ratio, 5 h;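 also: carbachol stimulus at about its EC50 of 1 µM final; % is scaled to controls: 0 for no effect and ±100 for the full control effect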
Summary of the method: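 Jurkat cells carrying an NFAT-driven β-lactamase reporter and co-transfected muscarinic M1 receptor were treated with compound plus carbachol (1 uM final, an EC50 level) for 5 h at 37 °C. CCF4 loading followed for 1 h at RT; 460/530 nm ratio gave %activity.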

[20] = qHTS profiling for inhibitors of Plasmodium falciparum proliferation (AID 504749); also: nearly all actives have a fitted effect of over 60% in size; also: potency is read from the fitted curve at half-maximal effect;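 as to activity, negative = inhibition: 0% = DMSO vehicle and full inhibition = artemisinin control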; settings: P. falciparum in erythrocytes, SYBR Green DNA, 72 h, at 12.8 µM (top of the series)
Summary of the method: as §1

[21] = measured here: cell count channel max response
[22] = measured here: lipid channel max response
[23] = at 7.69 µM (top of the series) unless noted

OCCN1CCN(CC/C=C2\c3ccccc3Sc3ccc(C(F)(F)F)cc32)CC1
-13.1%: max response [8, 21]
inactive: activity change, negative = inhibition ([1]; at 17.2 µM (top of the series)) 16.2% | activity change, negative = inhibition ([1]; at 38 µM (top of the series)) 29.4% | activity, negative = inhibition ([2]; at 17.2 µM (top of the series)) 5.96% | activity, negative = inhibition ([2]; at 38 µM (top of the series)) -10.3% | Potency [3] > 46 µM and > 20.6 µM | Potency [4] > 46 µM and > 20.6 µM | Potency [5] | Potency [6] | Potency [7] | activity change, negative = inhibition [8] -3.77% | Potency [9]
-14.8%: max response [8, 22]

CCN(CC)CC#CCOC(=O)[C@@](O)(c1ccccc1)C1CCCCC1
-6.72%: max response [8, 21]
-11.7%: max response [8, 22]
inactive: activity change, negative = inhibition ([1]; at 17.2 µM (top of the series)) 0.766% | activity change, negative = inhibition ([1]; at 38 µM (top of the series)) -1.31% | activity, negative = inhibition [2, 23] -21.9% [at 38 µM] | Potency [3] > 46 µM and > 20.6 µM | Potency [4] > 46 µM and > 20.6 µM | Potency [5] | Potency [6] | Potency [7] | activity change, negative = inhibition [8] -3.63% | Potency [9] | outcome [11] | Potency [12] | Potency [13] | Potency [14] | Potency [16] | Potency [17] | Potency [18]
active: Potency [10] 3.98 µM and 1.26 µM | Potency [15] 12.6 µM

O=c1[nH]c(=O)n([C@@H]2C[C@H](O)[C@H](CO)O2)cc1I
1.83%: max response [8, 22]
inactive: activity change, negative = inhibition [1, 23] 9.17% [at 17.2 µM] | Potency [10] | activity change, negative = inhibition [19, 23] 8.3% [at 17.2 µM] | activity, negative = inhibition [2, 23] 11.4% [at 17.2 µM] | Potency [3] > 20.6 µM | Potency [4] > 20.6 µM | Potency [5] | activity change, negative = inhibition [8] -3.3% | Potency [9] | outcome [11] | activity, negative = inhibition ([20]; parasite line A) -1.96% | activity, negative = inhibition ([20]; parasite line B) 14.3% | Potency [12] | Potency [13] | Potency [14] | Potency [15] | Potency [16] | Potency [17] | Potency [18]
2.86%: max response [8, 21]

C[C@]12CCC3c4ccc(O)cc4CCC3[C@@H]1CCC2=O (stereo partly drawn)
-7.49%: max response [8, 21]
-8.59%: max response [8, 22]
inactive: activity change, negative = inhibition ([1]; at 17.2 µM (top of the series)) 0.112% | activity change, negative = inhibition ([1]; at 38 µM (top of the series)) -3.57% | activity change, negative = inhibition ([19]; at 17.2 µM (top of the series)) -16.8% | activity change, negative = inhibition ([19]; at 38 µM (top of the series)) -2.29% | activity, negative = inhibition ([2]; at 17.2 µM (top of the series)) -9.06% | activity, negative = inhibition ([2]; at 38 µM (top of the series)) -20.6% | Potency [5] | Potency [6] | activity change, negative = inhibition [8] -0.972% | Potency [9]

CN(C)CC[C@H](c1ccc(Br)cc1)c1ccccn1
-4.35%: max response [8, 21]
-5.95%: max response [8, 22]
inactive: activity change, negative = inhibition ([1]; at 17.2 µM (top of the series)) 0.671% | activity change, negative = inhibition ([1]; at 38 µM (top of the series)) 15.7% and 25.3% | Potency [10] | activity, negative = inhibition ([2]; at 17.2 µM (top of the series)) -5.49% | activity, negative = inhibition ([2]; at 38 µM (top of the series)) -29.8% | Potency [5] | Potency [6] | activity change, negative = inhibition [8] -2.32% | Potency [9]
